# Results published in PubChem BioAssay (NCATS).
# Results filed as inconclusive are left out. Values without a mark were called inactive. The source made the active and inactive calls. Calls follow the shape of the dose curve; as a rule, active = well fitted inhibition curve with a large enough effect; inconclusive = small, poorly fitted or top-dose-only effect; inactive = flat fitted curve, though single readings scatter.
# Columns and labels:
# [1] = qHTS profiling for inhibitors of Plasmodium falciparum proliferation (AID 504749); also: nearly all actives have a fitted effect of over 60% in size;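 as to activity, negative = inhibition: 0% = DMSO vehicle and full inhibition = artemisinin control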; conditions: P. falciparum in erythrocytes, SYBR Green DNA, 72 h
# How it was run: (§1)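 In a 72 h erythrocytic culture (37 C, humidified, 5% CO2) at 2.5% hematocrit and 0.3% starting parasitemia, compounds were tested; SYBR Green I in detergent lysis buffer stained parasite DNA overnight.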
# 3D7 = assay: as above; conditions: P. falciparum in erythrocytes, SYBR Green DNA, 72 h; series mostly up to 28.7 µM
# How it was run: as §1
# 7G8 = assay: as above; conditions: P. falciparum in erythrocytes, SYBR Green DNA, 72 h; series mostly up to 28.7 µM
# How it was run: as §1
# AA1029 = assay: as above; conditions: P. falciparum in erythrocytes, SYBR Green DNA, 72 h; series mostly up to 28.7 µM
# How it was run: as §1
# AS120 = assay: as above; conditions: P. falciparum in erythrocytes, SYBR Green DNA, 72 h; series mostly up to 28.7 µM
# How it was run: as §1
# ATS189 = assay: as above; conditions: P. falciparum in erythrocytes, SYBR Green DNA, 72 h; series mostly up to 28.7 µM
# How it was run: as §1
# ATS95 = assay: as above; conditions: P. falciparum in erythrocytes, SYBR Green DNA, 72 h; series mostly up to 28.7 µM
# How it was run: as §1
# C2A = assay: as above; conditions: P. falciparum in erythrocytes, SYBR Green DNA, 72 h; series mostly up to 28.7 µM
# How it was run: as §1
# CP185 = assay: as above; conditions: P. falciparum in erythrocytes, SYBR Green DNA, 72 h; series mostly up to 28.7 µM
# How it was run: as §1
# [2] = at 28.7 µM (top of the series), parasite line A
# [3] = at 28.7 µM (top of the series), parasite line B
# Potency is read from the fitted curve at half-maximal effect.
SMILES,"activity, negative = inhibition [1, 2]","activity, negative = inhibition [1, 3]",Potency (3D7),Potency (7G8),Potency (AA1029),Potency (AS120),Potency (ATS189),Potency (ATS95),Potency (C2A),Potency (CP185),Potency ([1]; parasite line A),Potency ([1]; parasite line B),"activity, negative = inhibition ([1]; at 12.8 µM (top of the series), parasite line A)","activity, negative = inhibition ([1]; at 12.8 µM (top of the series), parasite line B)"
O=C(O)CP(=O)(O)O,3.45%,-17.2%,inactive,inactive,inactive,inactive,inactive,inactive,inactive,inactive,–,–,–,–
CCCN(CCC)CCc1cccc2c1CC(=O)N2,-9.53%,-8.71%,inactive,inactive,inactive,inactive,inactive,inactive,inactive,inactive,–,–,–,–
O=C1NCN(c2ccccc2)C12CCN(CCCC(c1ccc(F)cc1)c1ccc(F)cc1)CC2,–,–,3.55 µM (active),3.16 µM (active),5.01 µM (active),4.47 µM (active),10 µM (active),8.91 µM (active),7.08 µM (active),10 µM (active),3.16 µM (active),7.94 µM (active),–,–
CCNC(=O)N1CCN(CCCC(c2ccc(F)cc2)c2ccc(F)cc2)CC1,–,–,7.08 µM (active),2 µM (active),2.24 µM (active),2.24 µM (active),1.12 µM (active),2.24 µM (active),1.41 µM (active),0.447 µM (active),1.12 µM (active),1.26 µM (active),–,–
O=C(O)CN(CCOCCOCCN(CC(=O)O)CC(=O)O)CC(=O)O,8.03%,13.7%,inactive,inactive,inactive,inactive,inactive,inactive,inactive,inactive,–,–,–,–
CCN(CC)CCCN(c1ccccc1)C1Cc2ccccc2C1,–,–,10 µM (active),1.78 µM (active),4.47 µM (active),4.47 µM (active),12.6 µM (active),5.01 µM (active),11.2 µM (active),6.31 µM (active),4.47 µM (active),7.08 µM (active),–,–
Cc1scc2c1N(C(=O)CN1CCN(C)CC1)c1ccccc1NC2=O,0.0421%,4.05%,inactive,inactive,inactive,inactive,inactive,inactive,inactive,inactive,–,–,–,–
COC(=O)C1=C(C)NC(C)=C(C(=O)OC(C)(C)CN(C)CCC(c2ccccc2)c2ccccc2)C1c1cccc([N+](=O)[O-])c1 (stereo not given),–,–,2.51 µM (active),2 µM (active),2.51 µM (active),2 µM (active),2 µM (active),3.55 µM (active),4.47 µM (active),5.01 µM (active),2 µM (active),2 µM (active),–,–
COC(=O)[C@H]1[C@H]2C[C@@H]3c4[nH]c5cc(OC)ccc5c4CCN3C[C@H]2C[C@@H](OC(=O)c2cc(OC)c(OC)c(OC)c2)[C@@H]1OC,–,–,8.91 µM (active),1.41 µM (active),8.91 µM (active),4.47 µM (active),11.2 µM (active),11.2 µM (active),11.2 µM (active),7.94 µM (active),11.2 µM (active),11.2 µM (active),–,–
O=c1[nH]c(=O)n([C@H]2C[C@H](O)[C@@H](CO)O2)cc1Br,-7.76%,-6.27%,inactive,inactive,inactive,inactive,inactive,inactive,inactive,inactive,–,–,–,–
Cc1ccc(S(=O)(=O)NC(=O)NN2CCCCCC2)cc1,-5.36%,12.1%,inactive,inactive,inactive,inactive,inactive,inactive,inactive,inactive,–,–,–,–
NC(=O)c1cn(Cc2c(F)cccc2F)nn1,14.6%,0.958%,inactive,inactive,inactive,inactive,inactive,inactive,inactive,inactive,–,–,–,–
CNCCC(Oc1ccccc1OC)c1ccccc1 (stereo not given),3.02%,-7.17%,inactive,4.47 µM (active),10 µM (active),–,–,–,inactive,–,–,–,–,–
CCN(CC)CCNC(=O)c1cc(S(C)(=O)=O)ccc1OC,–,–,inactive,inactive,inactive,inactive,inactive,inactive,inactive,inactive,–,–,11.8%,10.3%
CCn1ccnc1CC1COc2ccccc2O1 (stereo not given),10.6%,1.07%,inactive,inactive,inactive,inactive,inactive,inactive,inactive,inactive,–,–,–,–
Cc1nc2ccccn2c(=O)c1CCN1CCC(C(=O)c2ccc(F)cc2)CC1,-18.1%,11.2%,inactive,14.1 µM (active),–,inactive,–,–,–,inactive,–,–,–,–
COc1ccc(CN(CCN(C)C)c2ccccn2)cc1,-7.89%,-2.95%,inactive,inactive,–,inactive,inactive,–,inactive,inactive,–,–,–,–
Cc1ccc(Cl)c(Nc2ccccc2C(=O)O)c1Cl,-0.156%,-3.06%,inactive,inactive,inactive,inactive,inactive,inactive,inactive,inactive,–,–,–,–
CN(C)CCN(Cc1cccs1)c1ccccn1,5.46%,6.28%,inactive,–,10 µM (active),12.6 µM (active),–,–,–,–,–,–,–,–
COc1cc2c(cc1OC)-c1cc(=Nc3c(C)cc(C)cc3C)n(C)c(=O)n1CC2,–,–,2.51 µM (active),0.891 µM (active),2.82 µM (active),3.55 µM (active),7.94 µM (active),3.55 µM (active),2.82 µM (active),5.62 µM (active),2.82 µM (active),2.51 µM (active),–,–
